Results on eight molecules are retold here after PubChem BioAssay (Tox21).

The nature of experiment [1]: Nuclear factor erythroid 2-related factor 2/antioxidant responsive element (Nrf2/ARE) small molecule agonists: luciferase reporter gene qHTS assay in human keratinocytes (AID 1919969). Further: nearly all actives have a fitted effect of over 35% in size.
In experiment [2] the target is Gonadotropin-releasing hormone receptor (Homo sapiens) (UniProt P30968). Description: Human gonadotropin-releasing hormone receptor (GnRHR) small molecule agonists, calcium flux assay in GnRHR-HEK293 cells (AID 1920063). Further: nearly all actives have a fitted effect of over 35% in size. In short, it runs like this: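 Intracellular calcium rise is the read-out: engineered human GnRHR HEK293 cells, dye-loaded, are exposed to DMSO-dissolved compounds and fluorescence at Ex/Em 480/540 is tracked for 3 min.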
Gonadotropin-releasing hormone receptor (Homo sapiens), sequence (P30968 whole entry, looked up): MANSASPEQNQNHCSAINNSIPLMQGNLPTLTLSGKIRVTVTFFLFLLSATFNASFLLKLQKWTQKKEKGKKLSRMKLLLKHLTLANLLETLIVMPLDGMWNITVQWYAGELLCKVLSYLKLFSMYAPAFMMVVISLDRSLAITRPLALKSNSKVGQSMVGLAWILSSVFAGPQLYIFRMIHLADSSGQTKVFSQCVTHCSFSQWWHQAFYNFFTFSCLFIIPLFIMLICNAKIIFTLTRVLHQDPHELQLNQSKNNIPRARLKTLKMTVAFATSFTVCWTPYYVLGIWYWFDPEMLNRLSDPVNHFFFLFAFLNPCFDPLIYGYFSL

For experiment [3], the target named is KiSS-1 receptor (Homo sapiens) (UniProt Q969F8). Description: Human kisspeptin (KISS1R) small molecule agonists, calcium flux assay in KISS1R-HEK293 cells (AID 1920064; active means well fitted activation curve with a large enough effect in the repeat runs). In short, it runs like this:
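Concentration-response testing used 15 concentrations in triplicate on human KISS1R-expressing HEK293 cells. Calcium-dependent fluorescence (Ex/Em 480/540) was followed kinetically for 3 min after compound transfer.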
For orientation: Calcium assays in cells follow changes in intracellular calcium, usually with a dye or a luminescent sensor.

Experiment [4] can be described thus: G protein-coupled receptor (GPCR) small molecule agonists, calcium flux assay: HEK293 wild type cell line counter screen (AID 1920065). Put shortly:
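Fluorescence intensity signals activation. After overnight (18 h) culture and a 1 h calcium dye load at 37 C, compounds are added by pin tool and the plate read at 480/540 nm for 3 min in 1 s steps.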

Experiment [5] in a line: p53 small molecule agonists, cell-based qHTS assay with human liver microsomes (AID 1963577). In short, it runs like this: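 Cells carrying a p53-responsive bla reporter were rested 5 h (37 C, 5% CO2) before compound transfer. Human liver microsomes plus NADPH, 0.5 mg/mL final apiece, supplied metabolism during the 16 h 37 C exposure.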
(In general: Quantitative high-throughput screening tests each substance at several concentrations.)

Experiment [6] can be described thus: p53 small molecule agonists, cell-based qHTS assay with rat liver microsomes (AID 1963578). In short, it runs like this:
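Fluorescence from a beta-lactamase reporter under a p53 response element was measured after cells had been incubated 16 h at 37 C with test compound and rat liver microsomes plus NADPH (0.5 mg/mL final each).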

The nature of experiment [7]: p53 small molecule agonists, cell-based qHTS assay with human liver microsomes: qHTS cell viability counter screen (AID 1963579). Further: nearly all actives have a fitted effect of over 45% in size. Put shortly: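 Seed p53RE-bla cells at 4,000 per well; incubate 5 h at 37 C; add compound, human liver microsomes and NADPH; incubate 16 h at 37 C; add CellTiter-Glo; after 30 min at room temperature, read luminescence.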
Experiment [8] can be described thus: p53 small molecule agonists, cell-based qHTS assay with rat liver microsomes: qHTS cell viability counter screen (AID 1963580). Further: nearly all actives have a fitted effect of over 45% in size. Put shortly: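 Luminescent ATP readout (CellTiter-Glo, 30 min at room temperature) reports viability of p53RE-bla HCT-116 cells after 16 h at 37 C with test compounds under metabolic activation by rat liver microsomes and NADPH at 0.5 mg/mL final each.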

Experiment [9] can be described thus: p53 small molecule agonists, cell-based qHTS assay (AID 1963582; active means well fitted activation curve with a large enough effect in the signal ratio in the repeat runs, not every such curve was filed as active; the % refers to the signal ratio). Put shortly:
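After plating, p53RE-bla cells sat 5 h in the incubator; compounds or DMSO vehicle were pinned in; a 16 h incubation at 37 C followed; FRET substrate was added and, 2 h later at RT, fluorescence was measured.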

Experiment [10] addresses 5-hydroxytryptamine receptor 2A (Homo sapiens) (UniProt P28223). Description: 5-hydroxytryptamine receptor 2A (HTR2A) small molecule antagonists, cell-based qHTS assay (AID 1963586). Further: nearly all actives have a fitted effect of over 45% in size. Further: potency means the concentration at half of the fitted maximal effect. In short, it runs like this:
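CHO cells stably expressing human HTR2A were plated for 18 h at 37 C, then loaded with calcium dye for 1 h. Compounds were preincubated 5 min at room temperature before DOI (4 nM solution) was added. Kinetic fluorescence was read for 3 min.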

For experiment [11] the target is unchanged. Description: 5-hydroxytryptamine receptor 2A (HTR2A) small molecule agonists, cell-based qHTS assay (AID 1963587). Further: nearly all actives have a fitted effect of over 30% in size. Put shortly:
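HTR2A-CHO cells, plated 18 h at 37 C/5% CO2, dye-loaded 1 h at 37 C; compounds in DMSO added by pin tool (agonist mode). Intracellular calcium flux read as kinetic fluorescence on FDSS over 2 min at 1 s intervals.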

Experiment [12] has as its target Muscarinic acetylcholine receptor M1 (Homo sapiens) (UniProt P11229). Description: Cholinergic receptor muscarinic 1 (CHRM1) small molecule antagonists, cell-based qHTS assay (AID 1963588). Further: nearly all actives have a fitted effect of over 40% in size. Further: potency means the concentration at half of the fitted maximal effect. In short, it runs like this: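 Compounds were tested at 15 concentrations in three independent runs. Dye-loaded CHRM1-CHO cells were exposed 5 min at room temperature before stimulation by acetylcholine added at 50nM. Intracellular calcium was read kinetically on FDSS for 3 min.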

For experiment [13] the target is unchanged. Description: Cholinergic receptor muscarinic 1 (CHRM1) small molecule agonists, cell-based qHTS assay (AID 1963589). Further: nearly all actives have a fitted effect of over 35% in size. In short, it runs like this:
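Fluorescent calcium dye reports M1 activation in stably transfected CHO cells. Compounds, 15 concentrations, added after 1 h dye loading at 37 C; kinetic reading at 1 sec intervals.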

A short description of experiment [14]: cAMP Responsive Elements (CRE) small molecule agonists, cell-based qHTS assay (AID 1963590). Put shortly:
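Compound exposure lasted 3 h at 37 C/5% CO2 in CRE-bla HEK 293T cells grown in assay medium with 10% dialyzed FBS and 25 mM HEPES. Reporter signal came from LiveBLAzer B/G FRET substrate, 2 h, room temperature.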

Experiment [15] in a line: cAMP Responsive Elements (CRE) small molecule antagonists, cell-based qHTS assay (AID 1963591; active means well fitted inhibition curve with a large enough effect in the signal ratio in the repeat runs, not every such curve was filed as active; the % refers to the signal ratio). Put shortly:
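Stimulation used NKH477 at a final 0.25 uM for 3 h in compound-treated CRE-bla HEK293T cells, seeded 18 h beforehand. Reporter activity was measured with LiveBLAzer B/G FRET substrate after 2 h at room temperature.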

Experiment [16] concerns the target Beta-2 adrenergic receptor (Homo sapiens) (UniProt P07550). Description: Adrenergic beta2 receptor (ADRB2) small molecule antagonists, cell-based qHTS assay (AID 1963592). Further: series mostly up to about 92 µM; nearly all actives have a fitted effect of over 50% in size. Put shortly:
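Assay format: CHO-ADRB2 cells, 18-20hr seeding at 37C/5% CO2, then compound plus 1nM isoproterenol agonist mix for 0.5hr RT. Homogeneous time-resolved fluorescence cAMP detection after 1hr, expressed as 665/615 nm ratio.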

For experiment [17] the target is unchanged. Description: Adrenergic beta2 receptor (ADRB2) small molecule agonists, cell-based qHTS assay (AID 1963593).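 Further: CHO cells stably overexpressing human ADRB2.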 In short, it runs like this: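 CHO cells stably over-expressing ADRB2 were plated overnight at 37C, then dosed with compounds plus a stimulation mix containing 100uM IBMX and 25uM Ro-20-1724 for 0.5hr at room temperature. cAMP was measured by HTRF competition, 1hr.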

Experiment [18] concerns the target D(2) dopamine receptor (Homo sapiens) (UniProt P14416). Description: Dopamine D2 receptor (DRD2) small molecule antagonists, cell-based qHTS assay (AID 1963595; active means well fitted inhibition curve with a large enough effect in the signal ratio in the repeat runs, with a control signal flat; the % refers to the signal ratio; further: potency means the concentration at half of the fitted maximal effect). In short, it runs like this:
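Antagonism was scored as restored cAMP in HEK293-DRD2 cells. These cells were stimulated with 200 nM NKH477 and 12 nM quinpirole for 30 min at room temperature, in the presence of 0.1 mM Ro20-1724.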

For experiment [19] the target is unchanged. Description: Dopamine D2 receptor (DRD2) small molecule agonists, cell-based qHTS assay (AID 1963594). Further: nearly all actives have a fitted effect of over 35% in size. In short, it runs like this: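 HEK293 cells stably expressing DRD2 were cultured 24 h at 37 C, then given Ro20-1724 (0.1 mM final) and compounds for 10 min at room temperature. NKH477 (200nM) was then added for 30 min. cAMP was read by HTRF.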
Experiment [20] in a line: p53 small molecule agonists, cell-based qHTS assay: qHTS cell viability counter screen (AID 1963581). Further: nearly all actives have a fitted effect of over 45% in size. Put shortly:
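Luminescence from CellTiter-Glo, reflecting ATP content, serves as the cytotoxicity measure; it is taken after the 2 h reporter substrate step in HCT-116 p53RE-bla cells dosed for 16 h at 37 C.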

Each structure is given as a SMILES string. Unmarked numbers belong to inactive results. Records with an inconclusive call do not appear. The source made the active and inactive calls. Unless noted, the call rests on the fitted dose curve.

KiSS-1 receptor (Homo sapiens), sequence (Q969F8 whole entry, looked up): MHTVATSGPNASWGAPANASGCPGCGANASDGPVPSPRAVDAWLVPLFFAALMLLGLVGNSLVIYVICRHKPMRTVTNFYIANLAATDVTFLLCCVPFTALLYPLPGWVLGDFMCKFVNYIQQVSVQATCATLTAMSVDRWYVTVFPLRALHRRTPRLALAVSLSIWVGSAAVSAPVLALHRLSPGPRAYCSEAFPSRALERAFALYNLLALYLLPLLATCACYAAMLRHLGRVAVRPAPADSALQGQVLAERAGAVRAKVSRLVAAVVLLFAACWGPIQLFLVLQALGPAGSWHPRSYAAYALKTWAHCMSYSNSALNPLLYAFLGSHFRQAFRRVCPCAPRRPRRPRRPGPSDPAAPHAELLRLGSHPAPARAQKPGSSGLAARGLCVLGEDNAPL
Muscarinic acetylcholine receptor M1 (Homo sapiens), sequence (P11229 whole entry, looked up): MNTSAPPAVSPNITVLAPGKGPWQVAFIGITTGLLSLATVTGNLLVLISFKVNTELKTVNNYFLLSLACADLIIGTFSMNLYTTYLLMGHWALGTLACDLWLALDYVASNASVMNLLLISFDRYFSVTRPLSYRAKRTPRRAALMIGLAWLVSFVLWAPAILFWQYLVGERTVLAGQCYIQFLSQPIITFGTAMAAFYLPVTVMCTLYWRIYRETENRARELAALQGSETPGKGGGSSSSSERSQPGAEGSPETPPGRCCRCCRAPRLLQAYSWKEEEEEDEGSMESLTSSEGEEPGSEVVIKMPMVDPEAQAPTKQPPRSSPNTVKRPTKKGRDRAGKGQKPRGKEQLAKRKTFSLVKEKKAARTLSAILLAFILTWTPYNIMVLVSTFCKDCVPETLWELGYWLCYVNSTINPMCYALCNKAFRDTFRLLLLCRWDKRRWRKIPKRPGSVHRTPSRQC
D(2) dopamine receptor (Homo sapiens), sequence (P14416 whole entry, looked up): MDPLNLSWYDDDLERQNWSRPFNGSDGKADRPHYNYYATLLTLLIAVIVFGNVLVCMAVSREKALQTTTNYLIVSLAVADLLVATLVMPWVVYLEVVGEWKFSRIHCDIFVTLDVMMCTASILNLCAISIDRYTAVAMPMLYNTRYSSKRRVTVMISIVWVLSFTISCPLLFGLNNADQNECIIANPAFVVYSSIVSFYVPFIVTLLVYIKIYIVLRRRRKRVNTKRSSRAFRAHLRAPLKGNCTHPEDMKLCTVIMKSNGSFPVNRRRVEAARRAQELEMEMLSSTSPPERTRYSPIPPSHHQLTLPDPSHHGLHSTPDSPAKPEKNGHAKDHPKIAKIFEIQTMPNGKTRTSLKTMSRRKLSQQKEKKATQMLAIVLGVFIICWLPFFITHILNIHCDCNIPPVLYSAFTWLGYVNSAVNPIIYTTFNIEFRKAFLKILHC
Beta-2 adrenergic receptor (Homo sapiens), sequence (P07550 whole entry, looked up): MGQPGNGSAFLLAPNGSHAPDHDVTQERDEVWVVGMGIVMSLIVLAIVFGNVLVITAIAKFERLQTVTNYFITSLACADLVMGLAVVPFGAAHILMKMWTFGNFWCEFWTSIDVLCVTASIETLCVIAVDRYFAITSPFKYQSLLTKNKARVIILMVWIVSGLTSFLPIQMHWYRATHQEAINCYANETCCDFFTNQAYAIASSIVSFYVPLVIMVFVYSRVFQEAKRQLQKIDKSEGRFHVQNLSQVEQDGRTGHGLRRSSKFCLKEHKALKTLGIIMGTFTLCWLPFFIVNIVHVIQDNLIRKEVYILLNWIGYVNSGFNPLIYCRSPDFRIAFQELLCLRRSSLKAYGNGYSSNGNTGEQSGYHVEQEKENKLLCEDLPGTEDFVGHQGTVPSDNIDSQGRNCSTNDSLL
5-hydroxytryptamine receptor 2A (Homo sapiens), sequence (P28223 whole entry, looked up): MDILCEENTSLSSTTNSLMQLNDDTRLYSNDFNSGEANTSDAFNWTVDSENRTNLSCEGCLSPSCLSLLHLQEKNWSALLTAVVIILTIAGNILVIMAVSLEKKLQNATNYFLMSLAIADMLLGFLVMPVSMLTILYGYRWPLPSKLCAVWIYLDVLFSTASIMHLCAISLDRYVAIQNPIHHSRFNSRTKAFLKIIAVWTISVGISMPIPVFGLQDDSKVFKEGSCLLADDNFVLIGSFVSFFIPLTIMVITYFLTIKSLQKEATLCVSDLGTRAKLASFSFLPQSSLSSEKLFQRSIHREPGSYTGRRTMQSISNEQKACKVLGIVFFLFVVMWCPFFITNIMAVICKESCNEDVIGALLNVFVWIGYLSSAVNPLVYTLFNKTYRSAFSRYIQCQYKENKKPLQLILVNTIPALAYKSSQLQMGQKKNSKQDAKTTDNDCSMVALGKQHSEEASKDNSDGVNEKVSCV

As for `CC(C)C(=O)OC/C=C/c1ccccc1`, the Potency entry in experiment [1], in experiment [2], in experiment [5], in experiment [6], in [7] and in experiment [8] was “inactive” throughout. Besides, the Potency result in experiment [9], in experiment [10], in experiment [11], in experiment [12], in [13] and in experiment [14] was “inactive” throughout. The Potency result in [15], in experiment [16], in experiment [17] and in experiment [18] was “inactive” each time. For the same molecule, the result in experiment [3] and in experiment [4] was inactive.

As to `CCc1cc(Cl)c(OC)c(C(=O)NC[C@@H]2CCCN2CC)c1O`, the Potency entry in experiment [1], in experiment [2], in [5], in experiment [6], in experiment [7] and in [8] was “inactive” in each case. Besides, the Potency entry in experiment [9], in experiment [12], in [13], in experiment [14], in experiment [15] and in experiment [19] was “inactive” in each case. Moreover, the outcome in [3] and in experiment [4] was inactive. The Potency in experiment [18] is 3.3 nM (active).

Turning to `CN1CCCC(n2nc(Cc3ccc(Cl)cc3)c3ccccc3c2=O)CC1` (centres undefined), the Potency entry in experiment [1], in experiment [2], in experiment [5], in [6], in [7] and in [8] was “inactive” in each case. Besides, the Potency entry in [9], in experiment [11], in experiment [13] and in experiment [19] was “inactive” in each case. For the same molecule, the outcome in experiment [3] and in experiment [4] was inactive. In addition, in experiment [10], the Potency was 460 nM (active).

For the molecule `CCCn1cnc2c1c(=O)n(CCCCC(C)=O)c(=O)n2C`, the Potency entry in experiment [1], in [2], in experiment [5], in experiment [6], in experiment [8] and in experiment [9] was “inactive” in each case. Also, the Potency result in experiment [10], in experiment [11], in [12], in [13], in experiment [16] and in experiment [17] was “inactive” each time. Further, the Potency result in experiment [19] and in experiment [18] was “inactive” throughout. The result in experiment [3] and in experiment [4] was inactive.

`COc1ccc(-n2nc(C(F)F)cc2-c2ccc(S(C)=O)cc2)cc1` (centres undefined): the Potency entry in [1], in experiment [2], in experiment [5], in [6], in experiment [7] and in [20] was “inactive” each time. The Potency result in experiment [9], in experiment [10], in experiment [11], in [12], in experiment [13] and in experiment [16] was “inactive” each time. The Potency result in [17], in experiment [19] and in experiment [18] was “inactive” throughout. In addition, the outcome in experiment [3] and in experiment [4] was inactive.

With `CC(C)=CCC[C@H](C)CCO`, the Potency result in experiment [1], in [2], in [5], in [6], in [8] and in experiment [20] was “inactive” each time. Also, the Potency entry in experiment [9], in experiment [10], in experiment [11], in experiment [12], in experiment [13] and in experiment [14] was “inactive” each time. For the same molecule, the Potency entry in experiment [15], in experiment [16], in [19] and in [18] was “inactive” throughout. Further, the result in [3] and in experiment [4] was inactive.

Take `CC(C=O)Cc1ccc(C(C)C)cc1` (centres undefined): the Potency result in [1], in experiment [2], in experiment [6], in experiment [7], in [8] and in experiment [20] was “inactive” in each case. Moreover, the Potency entry in [9], in experiment [10], in experiment [11], in experiment [12], in experiment [13] and in [14] was “inactive” throughout. Moreover, the Potency entry in [15], in experiment [16], in [19] and in [18] was “inactive” throughout. Moreover, the outcome in [3] and in [4] was inactive.

Take `CN1CCN(C2Cc3ccccc3Sc3ccc(Cl)cc32)CC1` (centres undefined): the Potency entry in experiment [1], in [2], in experiment [5], in experiment [6], in experiment [8] and in experiment [20] was “inactive” in each case. Moreover, the Potency result in [13], in experiment [16] and in experiment [19] was “inactive” in each case. For the same molecule, the result in [3] and in [4] was inactive. Also, the Potency was 41 nM (active) in [10], 65 nM (active) in experiment [12] and 133 nM (active) in experiment [18].
